The results in this text go back to PubChem BioAssay AID722 (NMMLSC, 2007).

Each structure is given as a SMILES string. Hit rate of the full screen: of about 1,300 compounds, about 40 (3%) were called active. Many of the other results were omitted from the sample, so actives are more common in it than they were. A number with no mark means an inactive call. No stated cut-off is given here; in the data, active means inhibition above about 30%; inactive means the rest.

Sequence of fMet-Leu-Phe receptor (Homo sapiens) (P21462 whole entry, looked up): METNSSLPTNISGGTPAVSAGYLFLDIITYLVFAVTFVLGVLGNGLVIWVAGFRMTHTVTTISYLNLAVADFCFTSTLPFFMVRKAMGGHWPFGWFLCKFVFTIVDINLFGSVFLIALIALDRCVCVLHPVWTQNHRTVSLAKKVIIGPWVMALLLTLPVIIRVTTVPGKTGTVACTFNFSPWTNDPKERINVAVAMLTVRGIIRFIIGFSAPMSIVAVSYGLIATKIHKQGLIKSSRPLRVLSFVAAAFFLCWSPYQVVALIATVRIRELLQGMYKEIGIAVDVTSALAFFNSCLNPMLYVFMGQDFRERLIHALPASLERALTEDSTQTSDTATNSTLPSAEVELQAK

This experiment concerns the target fMet-Leu-Phe receptor (Homo sapiens) (UniProt P21462). The experiment is described as follows: FPR1 fluorescent ligand binding inhibitors, primary screen, cell-based, flow cytometry, SAR analysis (AID 722). The note with it: FPR-expressing cells, active compounds read high, concentration not given here.
A word on the inhibition: it is the relative decrease from the control value, in per cent. Regarding `O=C1NC(c2cccc(F)c2)/C(=C(/O)c2ccc(Br)cc2)C1=O` (configuration not stated), the inhibition was 17%.

Consider `CCCC(=O)N(Cc1ccco1)S(=O)(=O)c1cccc2cccnc12`, for which the inhibition was 97.6% (active).

Turning to `CC(C)(C)c1ccc(C2/C(=C(\O)c3ccc(F)cc3)C(=O)C(=O)N2Cc2cccnc2)cc1` (configuration not stated), the inhibition was -1.6%.

Consider `O=C1CC(c2ccccc2C(F)(F)F)C2=C(CC(c3cccs3)CC2=O)N1` (configuration not stated), for which the inhibition was 32.3% (active).

`CCc1ccc(CN(Cc2ccco2)C(=O)c2ccccc2)cc1`: the inhibition is 2.2%.

Regarding `O=C1C(=O)N(Cc2cccnc2)C(c2ccc(Cl)cc2)/C1=C(\O)c1ccccc1` (configuration not stated), the inhibition is 8.1%.

For `COc1cc(C2C(C(=O)c3cc4ccccc4o3)=C(O)C(=O)N2c2nnc(C)s2)ccc1O` (configuration not stated), the inhibition was -5.6%.

Regarding `CCOC(=O)C1NN=C(C(=O)c2ccccc2)C1c1ccccc1` (configuration not stated), the inhibition is -1%.

Turning to `COc1ccc(C2C(C(=O)c3cccs3)=C(O)C(=O)N2Cc2cccnc2)cc1` (configuration not stated), the inhibition is -9.5%.

In the case of `CCc1c(C)sc(NC(=O)c2cccc(F)c2)c1C(=O)OC`, the inhibition was -9.8%.

Turning to `Cn1c(NCCO)nc2c1c(=O)n(Cc1cccc(F)c1)c(=O)n2C`, the inhibition was 6.7%.

For `COc1ccc(-c2c(C)[nH]n3c(=O)c(Cc4ccccc4)c(C)nc23)cc1`, the inhibition was 6.3%.

Consider `O=C(C1=C(O)C(=O)N(CCCN2CCOCC2)C1c1cccnc1)c1ccco1` (configuration not stated), for which the inhibition is -9.2%.

In the case of `O=C(NC(c1nnc(-c2ccccc2)o1)c1ccccc1F)c1ccc(F)cc1` (configuration not stated), the inhibition was -6%.

With `COc1ccc(C2SCC(=O)N2c2ccc(Br)cc2)cc1` (configuration not stated), the inhibition was 1.9%.

For the compound `CC(C)OC(=O)c1nonc1N(C(=O)c1ccccc1)C(=O)c1ccccc1`, the inhibition is -0.6%.

Turning to `CCCCc1c(O)nc(SCCN(C)C)n(-c2ccccc2)c1=O`, the inhibition was -1%.

For the compound `Cn1c2c(c(=O)n3ncc(C(=O)O)c13)CN(Cc1ccccc1)CC2`, the inhibition is -6.5%.

Turning to `O=C1C(=O)N(CCN2CCOCC2)C(c2cccs2)/C1=C(\O)c1ccc(S(=O)(=O)N2CCOCC2)cc1` (configuration not stated), the inhibition was -1.3%.

In the case of `COc1ccc(C(=O)Oc2ccc3c(=O)c(-c4ccc(OC)c(OC)c4)c(C(F)(F)F)oc3c2)cc1`, the inhibition was 9.4%.

For `CCOC(=O)c1c(NC(=O)Cc2ccccc2)sc2c1CCCCC2`, the inhibition was -0.4%.

With `O=C(C1=C(O)C(=O)N(CCc2ccccc2)C1c1ccc(Cl)cc1)c1cccs1` (configuration not stated), the inhibition is 77.6% (active).

For the compound `COc1ccc(C2/C(=C(/O)c3ccccc3)C(=O)C(=O)N2CCO)c(OC)c1` (configuration not stated), the inhibition is -12.1%.

`COc1ccc(C2NC(=O)C(=O)/C2=C(\O)c2ccc(Cl)cc2)cc1` (configuration not stated): the inhibition is -4.8%.

Regarding `O=C(C1=C(O)C(=O)N(CCCN2CCOCC2)C1c1ccco1)c1ccco1` (configuration not stated), the inhibition is -4.4%.

Turning to `COc1ccc(OC)c(C2/C(=C(\O)c3ccccc3)C(=O)C(=O)N2c2nc3ccccc3s2)c1` (configuration not stated), the inhibition was -1.7%.

In the case of `COc1ccc(C2/C(=C(/O)c3ccccc3)C(=O)C(=O)N2Cc2ccccc2)c(OC)c1` (configuration not stated), the inhibition is -11%.

With `O=C1CSC(c2ccc(F)cc2)N1c1ccccc1F` (configuration not stated), the inhibition was -3%.

In the case of `CC(C)CN1C(=O)c2ccccc2C(C(=O)N2CCCC2)C1c1cccs1` (configuration not stated), the inhibition was 4.5%.

With `O=C1CC(c2ccccc2)C2=C(CC(c3cccs3)CC2=O)N1` (configuration not stated), the inhibition was -21.7%.

For `COc1ccc(Oc2c(C(F)(F)F)oc3cc(OC(=O)c4ccco4)ccc3c2=O)cc1`, the inhibition is 9.6%.

In the case of `CC(=O)C1=C(O)C(=O)N(Cc2ccco2)C1c1ccc(Br)cc1` (configuration not stated), the inhibition was -1.5%.
